Measurements taken from PubChem BioAssay AID763 (NMMLSC, 2007).
Unmarked numbers belong to inactive results. The source made the active and inactive calls. How the calls were made is not given here.

Biological target: fMet-Leu-Phe receptor (Homo sapiens) (UniProt P21462)
Test: FPR1 fluorescent ligand binding inhibitors, SAR follow-up, selectivity assay for FPRL1 ligand SAR project, cell-based, single concentration (AID 763)
Details: FPR1-expressing cells, stronger effect = higher value; at 5.4 µM unless noted

fMet-Leu-Phe receptor (Homo sapiens), sequence (P21462 whole entry, looked up): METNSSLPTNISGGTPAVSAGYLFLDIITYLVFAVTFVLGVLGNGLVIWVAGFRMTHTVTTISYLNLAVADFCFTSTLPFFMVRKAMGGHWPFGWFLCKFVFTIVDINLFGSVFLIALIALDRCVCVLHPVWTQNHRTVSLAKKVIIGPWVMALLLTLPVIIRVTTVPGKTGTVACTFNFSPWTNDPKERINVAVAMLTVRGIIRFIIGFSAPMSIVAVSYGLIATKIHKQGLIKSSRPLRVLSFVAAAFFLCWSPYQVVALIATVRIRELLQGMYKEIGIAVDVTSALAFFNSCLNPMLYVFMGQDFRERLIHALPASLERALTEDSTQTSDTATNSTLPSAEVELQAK

Structure (SMILES)	inhibition
CCN1CCN(c2nc(-c3cccc(Cl)c3)c3c(n2)-c2ccccc2OC3)CC1	-9.4% [at 5.5 µM]
COc1ccc(C2CC(=O)c3cnc(N4CCN(Cc5ccc6c(c5)OCO6)CC4)nc3C2)cc1 (stereo not drawn)	0.4% [at 4.7 µM]
COc1ccccc1-c1cc(C(F)(F)F)nc(N2CCN(c3ccc(F)cc3)CC2)n1	-2.5% [at 5.1 µM]
COc1cccc(-c2cc(C(F)(F)F)nc(N3CCN(C)CC3)n2)c1	1.9% [at 6.3 µM]
O=C(O)/C=C\C(=O)N1CCN(c2nc(-c3ccccc3)c3cc(Br)ccc3n2)CC1	-5.7% [at 4.8 µM]
COc1ccc(-c2cn3cccnc3n2)cc1NC(=O)COc1ccc(Cl)cc1	-3.3%
COc1ccc(-c2cn3cccnc3n2)cc1NC(=O)c1ccc(Cl)cc1	-0.5% [at 5.9 µM]
COc1ccc(-c2cn3cccnc3n2)cc1NC(=O)c1ccc(Br)cc1	-0.1% [at 5.3 µM]
COc1ccc(-c2cn3cccnc3n2)cc1NC(=O)CCc1ccccc1	6.4% [at 6 µM]
O=C(O)CC1(CC(=O)N2CCN(c3nc(-c4ccccc4Cl)c4cc(Br)ccc4n3)CC2)CCCC1	-1.2% [at 3.9 µM]
COc1ccc(-c2cn3cccnc3n2)cc1NC(=O)c1ccccc1Br	0.1% [at 5.3 µM]
COc1ccc(-c2cn3cccnc3n2)cc1NC(=O)c1ccccc1OC	3.8% [at 5.9 µM]
Fc1ccc(-c2cc(C(F)(F)F)nc(N3CCN(c4ccccc4)CC3)n2)cc1	-1% [at 5.5 µM]
O=C(N1CCN(c2nc(-c3ccccc3)c3ccccc3n2)CC1)C(F)(F)F	5.9% [at 5.8 µM]
COc1ccc(-c2cn3cccnc3n2)cc1NC(=O)c1cc(C)cc(C)c1	-0.5% [at 6 µM]
FC(F)(F)c1cc(-c2cccs2)nc(N2CCN(C(c3ccccc3)c3ccccc3)CC2)n1	-2.4% [at 4.6 µM]
O=C(O)CCC(=O)N1CCN(c2nc(-c3ccccc3)c3cc(Br)ccc3n2)CC1	-0.5% [at 4.7 µM]

Structure (SMILES)	inhibition
COc1ccc(-c2cc(C(F)(F)F)nc(N3CCN(c4ccccc4)CC3)n2)cc1OC	54.8% [at 5 µM] (active)
COc1ccc(-c2cc(C(F)(F)F)nc(N3CCN(C(c4ccccc4)c4ccccc4)CC3)n2)cc1OC	-2.6% [at 4.2 µM]
COc1ccc(-c2cn3cccnc3n2)cc1NC(=O)c1ccc(C)c(C)c1	-2.6% [at 6 µM]
Clc1cccc(-c2nc(N3CCN(C4CCCCC4)CC3)nc3c2COc2ccccc2-3)c1	-4.5% [at 4.8 µM]
C/C=C\C(=O)Nc1cc(-c2cn3cccnc3n2)ccc1OC	4% [at 7.2 µM]
FC(F)(F)c1cc(-c2ccccc2)nc(N2CCN(c3cccc(Cl)c3)CC2)n1	-2.5% [at 5.3 µM]
Clc1ccccc1N1CCN(c2nc(-c3ccccc3)c3cc(Br)ccc3n2)CC1	2.1% [at 4.6 µM]
COc1ccccc1N1CCN(c2nc(-c3ccc(F)cc3)cc(C(F)(F)F)n2)CC1	-1.1% [at 5.1 µM]
COc1ccc(-c2cn3cccnc3n2)cc1NC(=O)c1cccc(C(F)(F)F)c1	-2%
COc1ccc(-c2cn3cccnc3n2)cc1NC(=O)c1ccccc1	-4.9% [at 6.5 µM]
COc1ccc(-c2cn3cccnc3n2)cc1NC(=O)c1ccccc1C(F)(F)F	-3.2%
FC(F)(F)c1cc(-c2ccccc2)nc(N2CCN(Cc3ccccc3)CC2)n1	-9.1% [at 5.6 µM]
CCOC(=O)N1CCN(c2nc(-c3ccccc3OC)cc(C(F)(F)F)n2)CC1	1%
O=C(c1ccc(Cl)cc1)N1CCN(c2nc(-c3ccccc3)c3ccccc3n2)CC1	-1.9% [at 5.2 µM]
FC(F)(F)c1cc(-c2ccccc2)nc(N2CCN(c3ccccc3)CC2)n1	2.9% [at 5.8 µM]
CC1(C)CC(=O)c2cnc(N3CCN(Cc4ccc5c(c4)OCO5)CC3)nc2C1	11.3% [at 5.6 µM]
